Among all 5,500 compounds or so, about 2,000 (36%) were called active. About 18% were inconclusive and are not listed. Cut-off read from the data, not from the text of the source: active = normalized growth mostly below about 0.91 (no sharp cut-off); inconclusive = no clear call, values can overlap the other calls; inactive = mostly above about 0.92. Some of the results follow.
Experiment: chemical genetic growth profiling, strain panel (AID 1159580);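 note: tested at 20 µM; growth read once vehicle control cultures reached saturation at 30 °C; 1 = growth at the plate median or of vehicle wells; lower values mean less growth of the strain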
Settings: growth OD

Measured: normalized growth

CN1CCOC(c2ccccc2)c2ccccc2C1 (configuration not stated)
inactive: S. cerevisiae deletion strains, locus YJR075W, strain HOC1, hits give low values 0.992 | S. cerevisiae deletion strains, locus YKL009W, strain mrt4, hits give low values 0.956 | S. cerevisiae deletion strains, locus YKL068W, hits give low values 1.01 | S. cerevisiae deletion strains, locus YKL085W, strain MDH1 (second series), hits give low values 0.996 | S. cerevisiae deletion strains, locus YKL085W, strain MDH1, hits give low values 0.996 | S. cerevisiae deletion strains, locus YKL160W, strain elf1, hits give low values 0.993 | S. cerevisiae deletion strains, locus YKL190W, strain CNB1, hits give low values 1 | S. cerevisiae deletion strains, locus YKR001C, strain vps1, hits give low values 1.03 | S. cerevisiae deletion strains, locus YKR026C, strain gcn3, hits give low values 0.978 | S. cerevisiae deletion strains, locus YKR091W, strain srl3, hits give low values 0.984 | S. cerevisiae deletion strains, locus YLL001W, strain dnm1, hits give low values 0.976 | S. cerevisiae deletion strains, locus YLL026W, hits give low values 0.99 | S. cerevisiae deletion strains, locus YLL041C, strain sdh2, hits give low values 0.983 | S. cerevisiae deletion strains, locus YLR027C, strain aat2, hits give low values 1 | S. cerevisiae deletion strains, locus YLR039C, strain RIC1, hits give low values 1.01 | S. cerevisiae deletion strains, locus YLR058C, strain SHM2, hits give low values 1 | S. cerevisiae deletion strains, locus YLR102C, strain apc9, hits give low values 1.02 | S. cerevisiae deletion strains, locus YLR113W, strain HOG1, hits give low values 0.997 | S. cerevisiae deletion strains, locus YLR221C, strain rsa3, hits give low values 0.983 | S. cerevisiae deletion strains, locus YLR258W, strain gsy2, hits give low values 0.948 | S. cerevisiae deletion strains, locus YLR262C, strain YPT6 (second series), hits give low values 0.955 | S. cerevisiae deletion strains, locus YLR262C, strain YPT6, hits give low values 1.02 | S. cerevisiae deletion strains, locus YLR268W, strain sec22, hits give low values 1.07 | S. cerevisiae deletion strains, locus YLR320W, strain mms22, hits give low values 0.975 | S. cerevisiae deletion strains, locus YLR330W, strain CHS5, hits give low values 1.01 | S. cerevisiae deletion strains, locus YLR342W, strain FKS1 (second series), hits give low values 1.01 | S. cerevisiae deletion strains, locus YLR342W, strain FKS1, hits give low values 0.982 | S. cerevisiae deletion strains, locus YLR357W, strain rsc2, hits give low values 0.954 | S. cerevisiae deletion strains, locus YLR370C, strain arc18, hits give low values 0.982 | S. cerevisiae deletion strains, locus YLR371W, strain rom2, hits give low values 1.04 | S. cerevisiae deletion strains, locus YLR384C, strain iki3, hits give low values 0.979 | S. cerevisiae deletion strains, locus YLR418C, strain cdc73, hits give low values 1.05 | S. cerevisiae deletion strains, locus YML016C, strain PPZ1, hits give low values 0.999 | S. cerevisiae deletion strains, locus YML032C, strain rad52, hits give low values 1.03 | S. cerevisiae deletion strains, locus YML120C, strain ndi1, hits give low values 0.995 | S. cerevisiae deletion strains, locus YML124C, strain tub3, hits give low values 1.02 | S. cerevisiae deletion strains, locus YMR058W, strain fet3, hits give low values 1.01 | S. cerevisiae deletion strains, locus YMR078C, strain ctf18, hits give low values 1.01 | S. cerevisiae deletion strains, locus YMR125W, strain sto1, hits give low values 0.967 | S. cerevisiae deletion strains, locus YMR129W, hits give low values 0.999 | S. cerevisiae deletion strains, locus YMR205C, strain PFK2, hits give low values 0.966 | S. cerevisiae deletion strains, locus YMR223W, strain ubp8, hits give low values 1.01 | S. cerevisiae deletion strains, locus YMR231W, strain pep5, hits give low values 0.973 | S. cerevisiae deletion strains, locus YMR263W, strain SAP30, hits give low values 1.02 | S. cerevisiae deletion strains, locus YMR307W, strain GAS1, hits give low values 1.15 | S. cerevisiae deletion strains, locus YNL067W, strain RPL9B, hits give low values 1.02 | S. cerevisiae deletion strains, locus YNL071W, strain lat1, hits give low values 0.951 | S. cerevisiae deletion strains, locus YNL128W, strain TEP1, hits give low values 1.01 | S. cerevisiae deletion strains, locus YNL153C, strain GIM3, hits give low values 1.02 | S. cerevisiae deletion strains, locus YNL183C, strain NPR1, hits give low values 0.945 | S. cerevisiae deletion strains, locus YNL209W, strain ssb2, hits give low values 0.981 | S. cerevisiae deletion strains, locus YNL233W, strain BNI4, hits give low values 1.01 | S. cerevisiae deletion strains, locus YNL248C, strain rpa49, hits give low values 0.954 | S. cerevisiae deletion strains, locus YNL250W, strain rad50, hits give low values 1.01 | S. cerevisiae deletion strains, locus YNL271C, strain bni1, hits give low values 1.02 | S. cerevisiae deletion strains, locus YNL298W, strain CLA4, hits give low values 1.01 | S. cerevisiae deletion strains, locus YNL307C, strain MCK1, hits give low values 1.02 | S. cerevisiae deletion strains, locus YNL322C, strain KRE1 (second series), hits give low values 0.958 | S. cerevisiae deletion strains, locus YNL322C, strain KRE1, hits give low values 0.941 | S. cerevisiae deletion strains, locus YNR049C, strain mso1, hits give low values 0.968 | S. cerevisiae deletion strains, locus YNR052C, strain pop2, hits give low values 1.03 | S. cerevisiae deletion strains, locus YOL006C, strain TOP1, hits give low values 1.07 | S. cerevisiae deletion strains, locus YOL012C, strain htz1 1.34 | S. cerevisiae deletion strains, locus YOL147C, strain pex11, hits give low values 1.01 | S. cerevisiae deletion strains, locus YOR001W, strain rrp6, hits give low values 0.99 | S. cerevisiae deletion strains, locus YOR061W, strain CKA2, hits give low values 1.01 | S. cerevisiae deletion strains, locus YOR069W, strain VPS5, hits give low values 1 | S. cerevisiae deletion strains, locus YOR070C, strain gyp1, hits give low values 0.981 | S. cerevisiae deletion strains, locus YOR080W, strain dia2, hits give low values 0.989 | S. cerevisiae deletion strains, locus YOR083W, strain WHI5, hits give low values 0.971 | S. cerevisiae deletion strains, locus YOR106W, strain vam3, hits give low values 0.963 | S. cerevisiae deletion strains, locus YOR136W, strain idh2, hits give low values 1.01 | S. cerevisiae deletion strains, locus YOR144C, strain elg1, hits give low values 1.02 | S. cerevisiae deletion strains, locus YOR184W, strain ser1, hits give low values 1.02 | S. cerevisiae deletion strains, locus YOR231W, strain MKK1, hits give low values 0.995 | S. cerevisiae deletion strains, locus YOR265W, strain rbl2, hits give low values 0.985 | S. cerevisiae deletion strains, locus YOR270C, strain vph1, hits give low values 0.917 | S. cerevisiae deletion strains, locus YOR290C, strain snf2, hits give low values 0.966 | S. cerevisiae deletion strains, locus YOR316C, strain cot1, hits give low values 1.02 | S. cerevisiae deletion strains, locus YPL051W, strain arl3, hits give low values 0.995 | S. cerevisiae deletion strains, locus YPL055C, strain LGE1, hits give low values 1 | S. cerevisiae deletion strains, locus YPL078C, strain atp4, hits give low values 0.979 | S. cerevisiae deletion strains, locus YPL106C, strain sse1, hits give low values 0.921 | S. cerevisiae deletion strains, locus YPL240C, strain hsp82, hits give low values 0.969 | S. cerevisiae deletion strains, locus YPL241C, strain CIN2, hits give low values 1.01 | S. cerevisiae deletion strains, locus YPL256C, strain CLN2, hits give low values 0.997 | S. cerevisiae deletion strains, locus YPR119W, strain clb2, hits give low values 1.01 | S. cerevisiae deletion strains, locus YPR141C, strain kar3, hits give low values 1.01 | S. cerevisiae deletion strains, locus YPR163C, strain tif3, hits give low values 1.03 | S. cerevisiae deletion strains, locus YPR167C, strain met16, hits give low values 1.02 | S. cerevisiae deletion strains, strain wtn01, hits give low values 1.02 | S. cerevisiae strains, strain wild type, hits give low values 1.01

From PubChem BioAssay AID1159580 (chemical genetic matrix, 2015)
